In the supplement of paper PMC6089552:
Values joined by “and” are separate entries in the source; they are usually repeats but may differ in a detail not shown here. Identical values can stand only once. Screen size: about 3,200 compounds; about 300 (9.4%) showed activity. Shown is part of a subset that was picked to be rich in actives.

Tested on: A673/TR/shEF
Experiment: cell viability (LOESS-normalised, relative to median of negative controls) (log2 ratio); higher = more viable cells (less compound effect), active = hit call of the paper (over 3 MAD below the median)
Settings: treatment time: 72 h
Procedure, shortened: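 Doxycycline, present or absent from 24 h before compounds, was used to induce EWS-FLI1 shRNA knockdown in A673/TR/shEF Ewing sarcoma cells at 1,500 per well in 384-well plates. Cells then received library compounds at two or more concentrations, or DMSO controls, for three days. Viability was measured by CellTiter-Glo luminescence on an Envision reader, and per-plate LOESS correction, division by the negative-control median and log2 transformation followed.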

[1] = 0.25 µM, library screen: screen1, EWS-FLI1 expression: high (no doxycycline)
[2] = 0.25 µM, library screen: screen1, EWS-FLI1 expression: low (doxycycline-induced shRNA knockdown)
[3] = 2.5 µM, library screen: screen1, EWS-FLI1 expression: high (no doxycycline)
[4] = 2.5 µM, library screen: screen1, EWS-FLI1 expression: low (doxycycline-induced shRNA knockdown)
[5] = 0.025 µM, library screen: screen1, EWS-FLI1 expression: high (no doxycycline)
[6] = 0.025 µM, library screen: screen1, EWS-FLI1 expression: low (doxycycline-induced shRNA knockdown)
[7] = 25 µM, library screen: screen1, EWS-FLI1 expression: high (no doxycycline)
[8] = 25 µM, library screen: screen1, EWS-FLI1 expression: low (doxycycline-induced shRNA knockdown)
[9] = 0.25 µM, library screen: screen2, EWS-FLI1 expression: high (no doxycycline)
[10] = 0.25 µM, library screen: screen2, EWS-FLI1 expression: low (doxycycline-induced shRNA knockdown)
[11] = 2.5 µM, library screen: screen2, EWS-FLI1 expression: high (no doxycycline)
[12] = 2.5 µM, library screen: screen2, EWS-FLI1 expression: low (doxycycline-induced shRNA knockdown)

## COC(=O)c1c(C)c2c(c(C)c1OC(C)=O)OC(=O)c1c(C)c(Cl)c(O)c(Cl)c1O2
[1]
  cell viability (log2): 0.0664 (inactive)
[2]
  cell viability (log2): 0.0141 (inactive)
[3]
  cell viability (log2): 0.0918 (inactive)
[4]
  cell viability (log2): 0.03 (inactive)

## C[C@@H]1[C@H]2[C@H](O[C@@H]3O[C@H](CO)[C@@H](O)[C@H](O)[C@H]3O)OC=C(C(=O)O)[C@H]2C[C@@H]1O
[1]
  cell viability (log2): 0.0698 (inactive)
[2]
  cell viability (log2): 0.0626 (inactive)
[3]
  cell viability (log2): 0.106 (inactive)
[4]
  cell viability (log2): -0.0365 (inactive)

## COc1cc(O)c(C)c(O)c1
[1]
  cell viability (log2): 0.0455 (inactive)
[2]
  cell viability (log2): 0.156 (inactive)
[3]
  cell viability (log2): 0.0996 (inactive)
[4]
  cell viability (log2): 0.176 (inactive)

## COc1c(O)cc(O)cc1O
[1]
  cell viability (log2): 0.0746 (inactive)
[2]
  cell viability (log2): 0.0275 (inactive)
[3]
  cell viability (log2): 0.127 (inactive)
[4]
  cell viability (log2): 0.0739 (inactive)

## COCc1cc(O)c(O)c(O)c1-c1c(COC)cc(O)c(O)c1O
[5]
  cell viability (log2): 0.13 (inactive)
[6]
  cell viability (log2): 0.0379 (inactive)
[1]
  cell viability (log2): 0.161 (inactive)
[2]
  cell viability (log2): -0.00717 (inactive)
[3]
  cell viability (log2): -0.00977 (inactive)
[4]
  cell viability (log2): 0.159 (inactive)
[7]
  cell viability (log2): -4.25 (active)
[8]
  cell viability (log2): -2.42 (active)

## CC(=O)c1c(C(C)=O)c(C)n(-c2cc(C)cc(C)c2)c1C
[1]
  cell viability (log2): 0.0993 (inactive)
[2]
  cell viability (log2): 0.13 (inactive)
[3]
  cell viability (log2): 0.0722 (inactive)
[4]
  cell viability (log2): 0.0963 (inactive)

## CC(C)N1C(=O)C(=Cc2ccc(F)cc2)SC1=S
[1]
  cell viability (log2): 0.0751 (inactive)
[2]
  cell viability (log2): 0.059 (inactive)
[3]
  cell viability (log2): 0.129 (inactive)
[4]
  cell viability (log2): -0.0496 (inactive)

## c1cc(CN2CCCNCCNCCCNCC2)ccc1CN1CCCNCCNCCCNCC1
0.103 µM, library screen: screen3, EWS-FLI1 expression: high (no doxycycline)
  cell viability (log2): 0.00595 (inactive)
0.103 µM, library screen: screen3, EWS-FLI1 expression: low (doxycycline-induced shRNA knockdown)
  cell viability (log2): 0.0496 (inactive)
0.308 µM, library screen: screen3, EWS-FLI1 expression: high (no doxycycline)
  cell viability (log2): 0.0705 (inactive)
0.308 µM, library screen: screen3, EWS-FLI1 expression: low (doxycycline-induced shRNA knockdown)
  cell viability (log2): 0.00482 (inactive)
0.926 µM, library screen: screen3, EWS-FLI1 expression: high (no doxycycline)
  cell viability (log2): 0.086 (inactive)
0.926 µM, library screen: screen3, EWS-FLI1 expression: low (doxycycline-induced shRNA knockdown)
  cell viability (log2): 0.0433 (inactive)
2.8 µM, library screen: screen3, EWS-FLI1 expression: high (no doxycycline)
  cell viability (log2): 0.0246 (inactive)
2.8 µM, library screen: screen3, EWS-FLI1 expression: low (doxycycline-induced shRNA knockdown)
  cell viability (log2): 0.0244 (inactive)
8.3 µM, library screen: screen3, EWS-FLI1 expression: high (no doxycycline)
  cell viability (log2): 0.0572 (inactive)
8.3 µM, library screen: screen3, EWS-FLI1 expression: low (doxycycline-induced shRNA knockdown)
  cell viability (log2): 0.0352 (inactive)
25 µM, library screen: screen3, EWS-FLI1 expression: high (no doxycycline)
  cell viability (log2): 0.0828 (inactive)
25 µM, library screen: screen3, EWS-FLI1 expression: low (doxycycline-induced shRNA knockdown)
  cell viability (log2): 0.0617 (inactive)

## O=S(=O)(c1cccc2cnccc12)N1CCNCC1
[9]
  cell viability (log2): 0.166 (inactive)
[10]
  cell viability (log2): 0.045 (inactive)
[11]
  cell viability (log2): 0.145 (inactive)
[12]
  cell viability (log2): 0.0254 (inactive)

## CC1CNCCN1S(=O)(=O)c1cccc2cnccc12 (configuration not stated)
[5]
  cell viability (log2): 0.354
[6]
  cell viability (log2): 0.0557 (inactive)
[1]
  cell viability (log2): 0.301
[2]
  cell viability (log2): 0.0236 (inactive)
[9]
  cell viability (log2): 0.145 (inactive) and 0.204 (inactive)
[10]
  cell viability (log2): 0.0425 (inactive) and 0.187 (inactive)
[3]
  cell viability (log2): -0.0561 (inactive)
[4]
  cell viability (log2): 0.0655 (inactive)
[11]
  cell viability (log2): 0.0837 (inactive) and 0.258 (inactive)
[12]
  cell viability (log2): 0.0573 (inactive) and 0.209 (inactive)
[7]
  cell viability (log2): -0.155 (active)
[8]
  cell viability (log2): 0.112 (inactive)

## O=S(=O)(c1cccc2cnccc12)N1CCCNCC1
[5]
  cell viability (log2): 0.279
[6]
  cell viability (log2): -0.0219 (inactive)
[1]
  cell viability (log2): 0.333
[2]
  cell viability (log2): -0.0194 (inactive)
[3]
  cell viability (log2): -0.187 (active)
[4]
  cell viability (log2): 0.0781 (inactive)
[7]
  cell viability (log2): -0.284 (active)
[8]
  cell viability (log2): 0.0444 (inactive)

## O=S(=O)(c1cccc2c(Cl)cccc12)N1CCCNCC1
[5]
  cell viability (log2): 0.198 (inactive)
[6]
  cell viability (log2): -0.106 (inactive)
[1]
  cell viability (log2): 0.179 (inactive)
[2]
  cell viability (log2): -0.113 (inactive)
[9]
  cell viability (log2): 0.275 (inactive)
[10]
  cell viability (log2): 0.144 (inactive)
[3]
  cell viability (log2): -0.211 (active)
[4]
  cell viability (log2): -0.13 (inactive)
[11]
  cell viability (log2): 0.128 (inactive)
[12]
  cell viability (log2): 0.122 (inactive)
[7]
  cell viability (log2): -0.331 (active)
[8]
  cell viability (log2): -0.103 (inactive)

## O=S(=O)(c1cccc2c(I)cccc12)N1CCCNCC1
[5]
  cell viability (log2): 0.188 (inactive)
[6]
  cell viability (log2): -0.167 (inactive)
[1]
  cell viability (log2): 0.201 (inactive)
[2]
  cell viability (log2): -0.255 (inactive)
[9]
  cell viability (log2): 0.178 (inactive)
[10]
  cell viability (log2): 0.133 (inactive)
[3]
  cell viability (log2): -0.248 (active)
[4]
  cell viability (log2): -0.111 (inactive)
[11]
  cell viability (log2): 0.0746 (inactive)
[12]
  cell viability (log2): 0.0593 (inactive)
[7]
  cell viability (log2): -0.335 (active)
[8]
  cell viability (log2): -0.197 (active)

## CC(C)CCC[C@@H](C)[C@H]1CC[C@H]2[C@@H]3CC[C@H]4C[C@H](O)CC[C@]4(C)[C@H]3CC[C@]12C
[1]
  cell viability (log2): 0.14 (inactive)
[2]
  cell viability (log2): 0.0986 (inactive)
[3]
  cell viability (log2): 0.118 (inactive)
[4]
  cell viability (log2): 0.0759 (inactive)

## O=C(O)/C=C1/CCCc2ccccc2C1O (configuration not stated)
[1]
  cell viability (log2): 0.0671 (inactive)
[2]
  cell viability (log2): 0.163 (inactive)
[9]
  cell viability (log2): 0.165 (inactive)
[10]
  cell viability (log2): 0.0537 (inactive)
[3]
  cell viability (log2): 0.139 (inactive)
[4]
  cell viability (log2): 0.187 (inactive)
[11]
  cell viability (log2): 0.071 (inactive)
[12]
  cell viability (log2): 0.0654 (inactive)

## CC(=O)O[C@@H]1CC2C(C)(C)[C@H](O)C=C[C@]2(C)C2CC[C@@]3(C)[C@H](c4ccoc4)OC(=O)C4OC43[C@@]21C (some centres not stated)
[1]
  cell viability (log2): 0.000168 (inactive)
[2]
  cell viability (log2): 0.0262 (inactive)
[3]
  cell viability (log2): 0.0677 (inactive)
[4]
  cell viability (log2): 0.0357 (inactive)

## Cc1c(C(=O)O)c(O)cc2c1C(=O)c1c(O)c([C@@H]3O[C@H](CO)[C@@H](O)[C@H](O)[C@H]3O)c(O)c(O)c1C2=O
[1]
  cell viability (log2): 0.057 (inactive)
[2]
  cell viability (log2): 0.112 (inactive)
[3]
  cell viability (log2): 0.0928 (inactive)
[4]
  cell viability (log2): 0.184 (inactive)
